Records with an inconclusive call do not appear. A call without a number means that no potency is given here. Calls of active or inactive are those of the source. Calls follow the shape of the full dose curve.
Potency is read from the fitted curve at half-maximal effect.

The nature of the experiment: qHTS assay for small molecules that induce genotoxicity in human embryonic kidney cells expressing luciferase-tagged ATAD5 - cell viability (AID 651634). Also: nearly all actives have a fitted effect of over 25% in size. Conditions: HEK293T ATAD5-luc cells viability, CellTiter-Fluor, 15.5 h; series mostly up to 83.3 µM. The text has this:
National Center for Advancing Translational Sciences [NCATS]
NIH Chemical Genomics Center [NCGC]
U.S. Environmental Protection Agency [EPA]
National Institutes of Environmental Health Sciences [NIEHS]
National Toxicology Program [NTP]
U.S. Food and Drug Administration [FDA]
Enhanced Level of Genome Instability Gene 1 (ELG1; human ATAD5) protein levels increase in response to various types of DNA damage. Using a luciferase reporter-gene tagged with ElG1, a cell-based assay [developed by Kyungjae Myung, NHGRI, NIH] was used to measure the induction of ATAD5 in human embryonic kidney cells (HEK293T). So, increase in luciferase activity can be used to identify the compounds that cause genetic stress. In addition to genotoxicity, these cells were also used to test for cytotoxicity by measuring the protease activity within live cells.
Tox21 Assay Protocol Summary:
For cytotoxicity screening, 2,000 cells in 5 uL/well were dispensed into white, solid-bottom 1536-well plates using a Multidrop Combi (Thermo Scientific) dispenser. Following transfer of 23 nL compound or DMSO vehicle by a pin tool, the plates were incubated 15.5 hr at 37C and 5% CO2. 1 ul CellTiter-Fluor reagent (Promega, Madison, WI) was then added to each plate and following 30 min incubation at 37C, fluorescence intensity was quantified on a ViewLux CCD-based plate reader.
For orientation: Quantitative high-throughput screening tests each substance at several concentrations.
In the case of `CC(=O)Nc1cc(S(=O)(=O)O)cc2cc(S(=O)(=O)O)c(N=Nc3ccccc3)c(O)c12`, the Potency is 30.6 µM (active).

As for `CN(C)CCN1C(=O)c2ccccc2N(C)c2ccccc21`, the Potency result is “inactive”.

Consider `O=c1[nH]ncc2ccccc12`, for which the Potency result was “inactive”.

Consider `O=C1CCCCCCCCCCOCCCCO1`, for which the Potency entry is “inactive”.

With `CCn1cc(C(=O)O)c(=O)c2cc(F)c(N3CCNCC3)cc21`, the Potency entry is “inactive”.

Take `COc1ccccc1NC(=O)c1cc2ccccc2cc1O`: the Potency entry was “inactive”.

As for `OC[C@H]1O[C@@H](n2cnc3c(=S)nc[nH]c32)[C@H](O)[C@@H]1O`, the Potency entry was “inactive”.

Regarding `C=Cc1ccc(S(=O)(=O)O)cc1`, the Potency result was “inactive”.

On to `C=C(C)C(=O)OCCOCCOC(=O)C(=C)C`, for which the Potency entry is “inactive”.

Regarding `Brc1cc(Br)c(Oc2cc(Br)c(Br)cc2Br)cc1Br`, the Potency entry is “inactive”.

Consider `N#CCc1ccc(Cl)cc1Cl`, for which the Potency entry is “inactive”.

Consider `CN1C(=O)c2ccccc2C1=O`, for which the Potency result was “inactive”.

`CCCCOc1ccc(OCCCN2CCOCC2)cc1`: the Potency result is “inactive”.

In the case of `C1C[C@@H]2[C@H]3CC[C@H](C3)[C@@H]2C1`, the Potency entry was “inactive”.

As to `CC(=O)Oc1ccc([N+](=O)[O-])cc1CCl`, the Potency was 30.6 µM (active).

On to `COc1cc(C(=O)NC2CCN(C)CC2)ccc1Nc1ncc2c(n1)N(C1CCCC1)CC(F)(F)C(=O)N2C`, for which the Potency was 79.1 µM (active).

Take `Cc1ccccc1N=C(N)Nc1ccccc1C`: the Potency result was “inactive”.

Consider `COc1ncnc(NS(=O)(=O)c2ccc(N)cc2)c1OC`, for which the Potency result was “inactive”.

Take `c1ccc2c(c1)CCc1ccccc1N2`: the Potency result is “inactive”.

Take `CC1(C)[C@@H](OC(=O)CCC(=O)O)CC[C@]2(C)[C@H]3C(=O)C=C4[C@@H]5C[C@@](C)(C(=O)O)CC[C@]5(C)CC[C@@]4(C)[C@]3(C)CC[C@@H]12`: the Potency entry was “inactive”.

As to `C[C@]1(Cn2ccnn2)[C@H](C(=O)O)N2C(=O)C[C@H]2S1(=O)=O`, the Potency result is “inactive”.

With `CN1C(C(=O)Nc2ccccn2)=C(O)c2sccc2S1(=O)=O`, the Potency result is “inactive”.

As to `Cc1cc(C)c(N)cc1C`, the Potency entry was “inactive”.

As to `C/C=C(/C(=C/C)c1ccc(O)cc1)c1ccc(O)cc1`, the Potency entry is “inactive”.

For `CC(C)(O)c1ccc(CNC(=O)c2cccnc2Oc2ccc3nonc3c2)cc1`, the Potency result is “inactive”.

As to `CCCCCC[C@@H](O)C/C=C\CCCCCCCC(=O)O`, the Potency result was “inactive”.

For the compound `CCOC(=O)c1ccccc1C(=C1C=C(Br)C(=O)C(Br)=C1)c1cc(Br)c(O)c(Br)c1`, the Potency was 40.7 µM (active).

As to `Cc1ccc2c(Br)cc(Br)c(O)c2n1`, the Potency entry is “inactive”.

Consider `Cc1ccc(OC(=O)c2ccccc2O)cc1`, for which the Potency entry was “inactive”.

`CC(C)C(O)(c1ccc(OC(F)(F)F)cc1)c1cncnc1` (stereo not given): the Potency entry is “inactive”.

As for `Cc1ccc(Cl)c(Nc2ccccc2C(=O)O)c1Cl`, the Potency entry was “inactive”.

For `FC(F)(F)c1ccccc1Cl`, the Potency entry is “inactive”.

In the case of `c1ccc(C[n+]2cccc3ccccc32)cc1`, the Potency result was “inactive”.

In the case of `CC(O)c1ccccc1` (stereo not given), the Potency entry was “inactive”.

As to `NNC(=O)CP(=O)(c1ccccc1)c1ccccc1`, the Potency result is “inactive”.

Consider `CCCCCCNC(=O)n1cc(F)c(=O)[nH]c1=O`, for which the Potency entry was “inactive”.

As to `C=CC(=O)[O-].C=CC(=O)[O-].[Zn+2]`, the Potency entry is “inactive”.

With `CCCCCCCC/C=C\CCCCCCCCO`, the Potency result is “inactive”.

`O=C(CCCN1CC=C(n2c(=O)[nH]c3ccccc32)CC1)c1ccc(F)cc1`: the Potency result was “inactive”.

For `Cc1ccccc1S`, the Potency entry is “inactive”.

(Values after PubChem BioAssay (Tox21).)
